# Where “and” joins values, the source holds several entries; their conditions need not be identical. Equal entries are not always repeated. A structure can be active in one record and inactive in another. Calls of active or inactive are those of the source. The calls were made as follows: active = hit-call score of the fitted dose curve at least 0.9, where 1 is the maximum; inactive = score below 0.9.
# Read-out: E-selectin (Homo sapiens) (UniProt P16581)
# Assay: BSK_IMphg_ESelectin: BioMAP Diversity Plus: IMphg Assay for Eselectin Biomarker Activity (AID 2284291)
# Conditions: primary human endothelial cells with macrophages
# Protocol: BSK_IMphg is a cell-based, multiplexed-readout assay that uses venular endothelial cells and macrophages, a human vascular primary cell, with measurements taken at 24 hours after chemical dosing in a microplate: 96-well plate.BSK_IMphg_ESelectin is an assay component measured in the BSK_IMphg assay. It measures E-selectin antibody related to regulation of gene expression using ELISA technology.Data from the assay component BSK_IMphg_ESelectin was analyzed at the endpoint, BSK_IMphg_ESelectin, in the positive analysis fitting direction relative to DMSO as the negative control and baseline of activity. Using a type of binding reporter, gain or loss-of-signal activity can be used to understand protein changes. To generalize the intended target to other relatable targets, this assay endpoint is annotated to the 'cell adhesion molecules' intended target family, where the subfamily is 'selectins'.
# The levels of cell surface (or secreted, indicated by the prefix "s") biomarker endpoints were measured by ELISA. Overt cytotoxicity to cells in confluent adherent cultures (all systems other than the BT system) was assessed by measuring total protein levels using sulforhodamine B (SRB) staining in parallel cultures at the time of biomarker measurements, indicated as SRB endpoints. For proliferation assays for adherent cell types, individual cell types are cultured at sub-confluence and relative cell numbers quantified by SRB staining at time points optimized for each system (48 h: 3C and CASM3C systems; 72 h: BT and HDF3CGF systems; 96 h: SAg system). SRB was performed by staining cells with 0.1% SRB after fixation with 10% TCA and reading wells at 560 nm.Viability and proliferation of PBMC (T cells) was quantified by Alamar Blue reduction for the SAg and BT systems. For PBMC viability (referred to as PBMC Cytotoxicity within the assay endpoint names), cells were plated (75,000/well in a 96-well plate) and then chemical samples added for 1 h before addition of activators, SEB and TSST-1 (20 ng/mL final concentration each). Cells were incubated for 90 h. Then, Alamar Blue (20 uL/well) (Invitrogen, Cat DAL1100) was added for 6 h, and the plates were read with a fluorescence microplate reader at 546/580 nm (excitation/emission). For PBMC proliferation, cells were plated and activated as above but incubated for only 16 h prior to addition of Alamar Blue. Plates were read after 6 h.
# Chain of E-selectin (Homo sapiens) (P16581 whole entry, looked up): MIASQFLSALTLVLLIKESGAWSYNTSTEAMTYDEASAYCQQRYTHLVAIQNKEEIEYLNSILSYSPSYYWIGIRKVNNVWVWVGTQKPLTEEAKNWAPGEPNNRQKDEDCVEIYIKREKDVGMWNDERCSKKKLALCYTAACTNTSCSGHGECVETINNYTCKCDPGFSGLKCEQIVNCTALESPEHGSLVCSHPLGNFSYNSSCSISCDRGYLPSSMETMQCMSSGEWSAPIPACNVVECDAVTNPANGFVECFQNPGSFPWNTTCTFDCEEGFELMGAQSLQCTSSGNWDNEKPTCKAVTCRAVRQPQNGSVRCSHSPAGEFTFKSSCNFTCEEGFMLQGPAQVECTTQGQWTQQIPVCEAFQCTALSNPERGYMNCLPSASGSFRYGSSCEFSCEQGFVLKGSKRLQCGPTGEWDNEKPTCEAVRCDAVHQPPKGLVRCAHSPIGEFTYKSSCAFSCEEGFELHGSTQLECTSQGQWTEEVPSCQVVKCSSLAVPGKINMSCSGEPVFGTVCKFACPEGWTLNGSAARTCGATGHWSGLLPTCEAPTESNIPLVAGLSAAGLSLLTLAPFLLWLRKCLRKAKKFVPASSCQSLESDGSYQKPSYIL
Structure (SMILES),outcome,AC50
FC(F)(F)C(F)(F)C(F)(F)CC1CO1 (stereo not given),inactive,
FC(F)(F)C(F)(F)C(F)(F)C(F)(F)C(F)(F)C(F)(F)C(F)(F)CCI,inactive,
NC(=O)C(F)(F)C(F)(F)C(F)(F)F,inactive,
O=C(F)C1(F)C(F)(F)C(F)(F)C(F)(F)C(F)(F)C1(F)F,inactive,
O=C(O)C(F)(F)C(F)(F)C(F)(F)C(=O)O,inactive,
C=CC(=O)OCC(F)(F)C(F)(F)C(F)(F)COC(=O)C=C,,40 µM (active) and 33.5 µM (active)
O=S(=O)(O)CCC(F)(F)C(F)(F)C(F)(F)C(F)(F)C(F)(F)C(F)(F)C(F)(F)C(F)(F)F,inactive,21.3 µM (active)
C=CC(=O)OCC(F)(F)C(F)(F)C(F)(F)C(F)(F)C(F)(F)C(F)(F)C(F)(F)C(F)F,inactive,
NC(O)(C(F)(F)F)C(F)(F)F,inactive,
O=C(O)CCC(F)(F)C(F)(F)C(F)(F)F,inactive,
OCC(F)(F)C(F)(F)C(F)(F)C(F)(F)C(F)(F)C(F)(F)CO,inactive,
NC(=O)C(F)(F)C(F)(F)C(F)(F)C(F)(F)C(N)=O,inactive,
O=C(O)C(F)(F)C(F)(F)C(F)(F)OC(F)(C(F)(F)F)C(F)(F)F,inactive,
O=C(Cl)C(F)(F)C(F)(F)C(F)(F)C(F)(F)C(F)(F)C(F)(F)C(F)(F)F,inactive,
CNS(=O)(=O)C(F)(F)C(F)(F)C(F)(F)C(F)(F)C(F)(F)C(F)(F)C(F)(F)C(F)(F)F,,5.55 µM (active) and 8.07 µM (active)
COC(F)(C(F)F)C(F)(F)F (stereo not given),inactive,
OCC(F)(F)C(F)(F)C(F)(F)CO,inactive,
O=C(Cl)C(F)(F)C(F)(F)C(F)(F)C(F)(F)C(F)(F)C(F)(F)F,inactive,
OCCCC(F)(F)C(F)(F)C(F)(F)C(F)(F)C(F)(F)C(F)(F)C(F)(F)C(F)(F)F,,14.3 µM (active) and 11.4 µM (active)
O=C(O)C(F)(F)C(F)(F)C(F)(F)OC(F)(F)F,inactive,

Structure (SMILES),outcome,AC50
NS(=O)(=O)C(F)(F)C(F)(F)C(F)(F)C(F)(F)C(F)(F)C(F)(F)F,,30 µM (active) and 21.3 µM (active)
O=C(O)C(F)(F)OC(F)(F)C(F)(F)OC(F)(F)C(F)(F)OC(F)(F)F,inactive,
FC(F)(F)C(F)(F)C(F)(F)C(F)(F)C(F)(F)C(F)(F)CC[Si](Cl)(Cl)Cl,inactive,
OCC(O)CC(F)(F)C(F)(F)C(F)(F)C(F)(F)C(F)(F)C(F)(F)C(F)(F)C(F)(F)F (stereo not given),inactive,
O=S(=O)(O)CCC(F)(F)C(F)(F)C(F)(F)C(F)(F)F,inactive,
O=S(=O)(OCC(F)(F)F)C(F)(F)C(F)(F)C(F)(F)C(F)(F)F,inactive,
CCN(CCO)S(=O)(=O)C(F)(F)C(F)(F)C(F)(F)C(F)(F)C(F)(F)C(F)(F)C(F)(F)C(F)(F)F,,5.54 µM (active) and 6.2 µM (active)
C=CC(=O)OCCC(F)(F)C(F)(F)C(F)(F)C(F)(F)F,inactive,
CCOC(=O)CC(=O)C(F)(F)C(F)(F)F,inactive,
O=C(O)C(F)(F)C(F)(F)C(F)(F)C(F)(F)C(F)(F)C(F)(F)C(F)F,inactive,
C=C(C)C(=O)OCC(F)(F)C(F)(F)C(F)(F)C(F)F,inactive,
NCC(F)(F)C(F)(F)C(F)(F)C(F)(F)C(F)(F)C(F)(F)F,inactive,
OCCCCC(F)(F)C(F)(F)C(F)(F)C(F)(F)F,inactive,
NCC(F)(F)C(F)(F)C(F)(F)C(F)(F)C(F)(F)C(F)(F)C(F)(F)C(F)(F)F,inactive,
OCC(F)(F)C(F)(F)C(F)(F)C(F)(F)C(F)(F)C(F)(F)C(F)(F)C(F)(F)CO,,51.5 µM (active) and 36.1 µM (active)
CN(C(=O)C(F)(F)C(F)(F)C(F)(F)F)[Si](C)(C)C,inactive,
NC(=O)C(F)(F)C(F)(F)C(F)(F)C(F)F,inactive,
CO[Si](C)(CCC(F)(F)C(F)(F)C(F)(F)C(F)(F)C(F)(F)C(F)(F)F)OC,inactive,
O=C(O)CCC(F)(F)C(F)(F)C(F)(F)C(F)(F)C(F)(F)C(F)(F)C(F)(F)F,,2.27 µM (active) and 1.87 µM (active)

# — PubChem BioAssay (EPA / NIEHS)
